About 3,700 (1%) of roughly 360,000 compounds were called active. Another 2% or so got no clear call; they are omitted.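 The calls were made as follows: active = normalized GFP-positive differentiation at or above the plate's own cutoff, the solvent-only control mean plus 3 SD; inconclusive = no clear call, values can overlap the other calls; inactive = the rest.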 Only a selection was taken, and actives are over-represented in it overall.
Experiment: induction of myeloid progenitor differentiation, primary screen, cell-based, flow cytometry, MLPCN library (AID 624256);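 as to GFP+ MAC1+ double positive: cells exposed to compound for four days before flow analysis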;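 as to normalized GFP-positive differentiation: cells exposed to compound for four days before flow analysis; 0% = DMSO wells and 100% = fulvestrant positive control at 5 µM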
Conditions: ER-HoxA9 myeloid progenitors, lysozyme-GFP differentiation, at 10 µM; GFP+ MAC1+ double positive: measured here: differentiation confirmed by MAC1 staining, stronger effect = higher value; normalized GFP-positive differentiation: stronger effect = higher value

**Q.** Which GFP+ MAC1+ double positive does the source give for `Cc1ccc(C(=O)OCC(=O)N2CCCCCC2)cc1S(=O)(=O)N1CCOCC1` here?
**A.** 0.9%

**Q.** And the outcome?
**A.** inactive

**Q.** What does the source list for `O=C(NCc1ccccc1Cl)C1CCCN1S(=O)(=O)c1ccc(F)cc1` (stereo unspecified)?
**A.** GFP+ MAC1+ double positive: 0.6%; outcome: inactive

**Q.** What does the source list for `CCCCn1nnnc1C(c1cccc(OC)c1OC)N1CCN(C/C=C/c2ccccc2)CC1` (stereo unspecified)?
**A.** GFP+ MAC1+ double positive: 1%; outcome: inactive

**Q.** With `COc1cccc(/C=C2\Sc3ccc(C(=O)NCC4CCCO4)cc3N(C)C2=O)c1` (stereo unspecified) as the compound, how does the GFP+ MAC1+ double positive read?
**A.** 3.7%

**Q.** And the outcome?
**A.** inactive

**Q.** For `COc1ccc(-c2cc(NC=O)c3ncc(-c4ccccc4)n3c2)cc1OC`, which GFP+ MAC1+ double positive is on record?
**A.** 3.3%

**Q.** And the outcome?
**A.** inactive

**Q.** With `COCCn1c(=S)[nH]c2cc(C(=O)NCCc3ccc(OC)c(OC)c3)ccc2c1=O` as the compound, how does the GFP+ MAC1+ double positive read?
**A.** 2.7%

**Q.** What about the outcome of the same compound?
**A.** inactive

**Q.** Which GFP+ MAC1+ double positive does the source give for `Cc1cc(C)c2nc3nc(C)cc(C)c3c(N)c2c1` here?
**A.** 2.1%

**Q.** And the normalized GFP-positive differentiation?
**A.** 151% (active)

**Q.** Which results are given for `CCCCCc1c(-c2cccc(Br)c2)ncn1CCc1ccccc1OC`?
**A.** GFP+ MAC1+ double positive: 1%; outcome: inactive

**Q.** With `Cc1nn(C)cc1N1C(=O)c2cccc3c(N)ccc(c23)C1=O` as the compound, how does the GFP+ MAC1+ double positive read?
**A.** 4.9%

**Q.** What about the normalized GFP-positive differentiation of the same compound?
**A.** 289% (active)

**Q.** Which results are given for `FC(F)(F)c1cccc(-c2nc3ccccc3n2C(c2ccccc2)c2nc3ccccc3[nH]2)c1` (stereo unspecified)?
**A.** GFP+ MAC1+ double positive: 3.2%; outcome: inactive

**Q.** Which GFP+ MAC1+ double positive does the source give for `O=C(O)c1ccc(N/N=C/c2cn(-c3ccccc3)nc2-c2cccs2)cc1` here?
**A.** 0.5%

**Q.** And the normalized GFP-positive differentiation?
**A.** 10.8% (active)

**Q.** Which GFP+ MAC1+ double positive does the source give for `CC(=O)C[C@@H]1OC[C@H](CO)N1S(=O)(=O)c1ccc(C)cc1` here?
**A.** 2.1%

**Q.** And the outcome?
**A.** inactive

**Q.** Which results are given for `COc1cc(/C=N/O)cc(Br)c1OCc1cccc(Cl)c1`?
**A.** GFP+ MAC1+ double positive: 0.1%; outcome: inactive

**Q.** With `CO[C@@H]1CN(C)C(=O)c2cc(NC(=O)C3CC3)ccc2OC[C@H](C)N(C(=O)CN2CCOCC2)C[C@@H]1C` as the compound, how does the GFP+ MAC1+ double positive read?
**A.** 1.2%

**Q.** And the outcome?
**A.** inactive

**Q.** Which GFP+ MAC1+ double positive does the source give for `O=C(Nc1ccc(S(=O)(=O)NCC2CCCO2)cc1)c1ccc(F)cc1` (stereo unspecified) here?
**A.** 0.4%

**Q.** What about the outcome of the same compound?
**A.** inactive

**Q.** Which GFP+ MAC1+ double positive does the source give for `COc1ccc(-c2nc3ccc(Br)cn3c2Cc2ccc(C)cc2)cc1OC` here?
**A.** 0.6%

**Q.** What about the outcome of the same compound?
**A.** inactive

**Q.** For `CC1=C(C(N)=O)C(c2ccc3c(c2)OCO3)n2nc(-c3cccc(C)c3)nc2N1` (stereo unspecified), which GFP+ MAC1+ double positive is on record?
**A.** 2%

**Q.** And the normalized GFP-positive differentiation?
**A.** 8.9% (active)

**Q.** What does the source list for `CCOC(=O)C1C(C)C(C(C)(C)C)N(S(=O)(=O)c2ccc(C)cc2)C1c1ccccc1` (stereo unspecified)?
**A.** GFP+ MAC1+ double positive: 2.4%; outcome: inactive

**Q.** For `CC1Cc2ccccc2N1S(=O)(=O)c1cccc(C(=O)OCC(=O)N2CCOCC2)c1` (stereo unspecified), which GFP+ MAC1+ double positive is on record?
**A.** 1%

**Q.** What about the outcome of the same compound?
**A.** inactive

**Q.** Which GFP+ MAC1+ double positive does the source give for `COc1ccccc1CNC(=O)C1CCN(C(=O)[C@@H]2Cc3ccccc3CN2)CC1` here?
**A.** 4.9%

**Q.** And the outcome?
**A.** inactive

**Q.** What does the source list for `COc1ccccc1N1CCN(C(=O)c2cc3c(-c4ccc(Cl)cc4)nn(C)c3s2)CC1`?
**A.** GFP+ MAC1+ double positive: 3.7%; outcome: inactive

**Q.** What does the source list for `Cc1cc(=O)oc(C)c1C(=O)Nc1cnc2ccccc2c1`?
**A.** GFP+ MAC1+ double positive: 1%; normalized GFP-positive differentiation: 6.77% (active)

**Q.** With `CC(=O)C[C@@H]1OC[C@H](C)N1S(=O)(=O)c1ccc(C)cc1` as the compound, how does the GFP+ MAC1+ double positive read?
**A.** 3%

**Q.** What about the outcome of the same compound?
**A.** inactive

**Q.** What does the source list for `O=C1Nc2ccccc2-n2nnnc2C1N1CCN(c2cccc(C(F)(F)F)n2)CC1` (stereo unspecified)?
**A.** GFP+ MAC1+ double positive: 1.4%; outcome: inactive

**Q.** Which GFP+ MAC1+ double positive does the source give for `CC(=O)Nc1cc(-c2ccccc2N(C)C)cn2c(-c3ccc(F)c(Cl)c3)cnc12` here?
**A.** 1%

**Q.** What about the outcome of the same compound?
**A.** inactive

**Q.** Which GFP+ MAC1+ double positive does the source give for `Cc1cc(NC(C)C)n2c(nc3ccccc32)c1C#N` here?
**A.** 1%

**Q.** What about the outcome of the same compound?
**A.** inactive

**Q.** Which results are given for `O=C(Nc1cccc(F)c1)c1cc(-c2ccco2)nc2ccccc12`?
**A.** GFP+ MAC1+ double positive: 0.5%; outcome: inactive

**Q.** For `Cc1nc2c(OCc3ccc(Cl)cc3Cl)cccn2c1N(C)CC1CC1`, which GFP+ MAC1+ double positive is on record?
**A.** 0.6%

**Q.** And the outcome?
**A.** inactive

**Q.** With `Nc1ccccc1SC(C[N+](=O)[O-])c1ccccc1` (stereo unspecified) as the compound, how does the GFP+ MAC1+ double positive read?
**A.** 1.1%

**Q.** What about the outcome of the same compound?
**A.** inactive

**Q.** Which GFP+ MAC1+ double positive does the source give for `C[C@]12c3[nH]c4ccc(Cl)cc4c3CCN1C(=O)[C@@H](CC(=O)NCCCn1ccnc1)C[C@@H]2C(=O)N1CCOCC1` here?
**A.** 0.6%

**Q.** And the outcome?
**A.** inactive

**Q.** What does the source list for `CCOc1ccc(C(=O)Nc2ccc(S(=O)(=O)NCC3CCCO3)cc2)cc1OCC` (stereo unspecified)?
**A.** GFP+ MAC1+ double positive: 2.1%; normalized GFP-positive differentiation: 18.3% (active)

**Q.** Which results are given for `Oc1cccc2cc(-c3ccncc3)cnc12`?
**A.** GFP+ MAC1+ double positive: 0.7%; outcome: inactive

**Q.** Which GFP+ MAC1+ double positive does the source give for `CC1(C(=O)NS(=O)(=O)c2ccccc2)CCN1C(=O)c1ccccc1` (stereo unspecified) here?
**A.** 0.9%

**Q.** And the outcome?
**A.** inactive

**Q.** Which results are given for `COc1c(C)cc(C(O)c2ncc(-c3cccc(C(F)(F)F)c3)[nH]2)cc1C` (stereo unspecified)?
**A.** GFP+ MAC1+ double positive: 1.2%; outcome: inactive

**Q.** Which GFP+ MAC1+ double positive does the source give for `CC(C)c1cc(Cn2c3ccccc3c(=O)n2C(C)Cn2cc(C3CC3)nn2)on1` (stereo unspecified) here?
**A.** 2.6%

**Q.** What about the outcome of the same compound?
**A.** inactive

**Q.** Which GFP+ MAC1+ double positive does the source give for `Cc1ccc(C(=O)Cn2cccn2)cc1` here?
**A.** 0.3%

**Q.** And the outcome?
**A.** inactive

**Q.** With `COc1cc(OC)cc(C2=Cc3ccccc3C(CC(=O)c3ccco3)N2c2ccc(-c3cnc(OC)nc3)cc2)c1` (stereo unspecified) as the compound, how does the GFP+ MAC1+ double positive read?
**A.** 1%

**Q.** What about the outcome of the same compound?
**A.** inactive

**Q.** Which GFP+ MAC1+ double positive does the source give for `CCC1CCCCN1S(=O)(=O)Cc1ccccc1Cl` (stereo unspecified) here?
**A.** 3%

**Q.** And the normalized GFP-positive differentiation?
**A.** 98.8% (active)

**Q.** With `CC(NC(=O)COC(=O)c1ccc(Cl)cc1O)c1ccc(F)cc1` (stereo unspecified) as the compound, how does the GFP+ MAC1+ double positive read?
**A.** 6.2%

**Q.** And the normalized GFP-positive differentiation?
**A.** 140% (active)

**Q.** What does the source list for `CCCCNC(=O)OC1CC2CC1[C@H]1CCCCN1C2=O` (stereo partly specified)?
**A.** GFP+ MAC1+ double positive: 0.8%; outcome: inactive

**Q.** For `O=C(Nc1cccc2ccccc12)c1[nH]c(-c2ccccc2)c2c1C(=O)N(C1CC1)C2=O`, which GFP+ MAC1+ double positive is on record?
**A.** 1.2%

**Q.** What about the outcome of the same compound?
**A.** inactive

**Q.** Which GFP+ MAC1+ double positive does the source give for `Cc1cccc(C)c1-n1nnnc1C(CCc1ccccc1)N1CCN(C/C=C/c2ccccc2)CC1` (stereo unspecified) here?
**A.** 1.8%

**Q.** What about the outcome of the same compound?
**A.** inactive

**Q.** What does the source list for `Cn1c(=O)c2cc(NC(=O)NCCc3cccs3)ccc2n1Cc1cccc(C(F)(F)F)c1`?
**A.** GFP+ MAC1+ double positive: 1.6%; outcome: inactive
